Measurements as given in the supplement of paper PMC6411743.
± gives the standard deviation of the averaged measurements. The full data set covers some 6,500 targets. This sample favours those with the largest changes.

Compound: Nc1ncnc2c1ncn2[C@@H]1O[C@H](COP(=O)(O)OP(=O)(O)OP(=O)(O)O)[C@@H](O)[C@H]1O [adenosine triphosphate]
Test: NP40-soluble protein abundance relative to vehicle (solubility fold change) (ratio); higher = more soluble protein in presence of ATP
How it was run: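 Eight concentrations, 0.1 to 10 mM, were tested on Jurkat crude lysate for 10 min at room temperature and then 3 min at 37 °C, in three independent experiments. The lysate was solubilised with 0.8% NP40 and benzonase, ultracentrifuged, and the supernatant TMT-labelled for LC-MS/MS. Each value is the fold change against the detergent-processed vehicle in its own replicate, from vsn-normalised intensities.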

UniProt Q8N766, sequence (Q8N766 whole entry): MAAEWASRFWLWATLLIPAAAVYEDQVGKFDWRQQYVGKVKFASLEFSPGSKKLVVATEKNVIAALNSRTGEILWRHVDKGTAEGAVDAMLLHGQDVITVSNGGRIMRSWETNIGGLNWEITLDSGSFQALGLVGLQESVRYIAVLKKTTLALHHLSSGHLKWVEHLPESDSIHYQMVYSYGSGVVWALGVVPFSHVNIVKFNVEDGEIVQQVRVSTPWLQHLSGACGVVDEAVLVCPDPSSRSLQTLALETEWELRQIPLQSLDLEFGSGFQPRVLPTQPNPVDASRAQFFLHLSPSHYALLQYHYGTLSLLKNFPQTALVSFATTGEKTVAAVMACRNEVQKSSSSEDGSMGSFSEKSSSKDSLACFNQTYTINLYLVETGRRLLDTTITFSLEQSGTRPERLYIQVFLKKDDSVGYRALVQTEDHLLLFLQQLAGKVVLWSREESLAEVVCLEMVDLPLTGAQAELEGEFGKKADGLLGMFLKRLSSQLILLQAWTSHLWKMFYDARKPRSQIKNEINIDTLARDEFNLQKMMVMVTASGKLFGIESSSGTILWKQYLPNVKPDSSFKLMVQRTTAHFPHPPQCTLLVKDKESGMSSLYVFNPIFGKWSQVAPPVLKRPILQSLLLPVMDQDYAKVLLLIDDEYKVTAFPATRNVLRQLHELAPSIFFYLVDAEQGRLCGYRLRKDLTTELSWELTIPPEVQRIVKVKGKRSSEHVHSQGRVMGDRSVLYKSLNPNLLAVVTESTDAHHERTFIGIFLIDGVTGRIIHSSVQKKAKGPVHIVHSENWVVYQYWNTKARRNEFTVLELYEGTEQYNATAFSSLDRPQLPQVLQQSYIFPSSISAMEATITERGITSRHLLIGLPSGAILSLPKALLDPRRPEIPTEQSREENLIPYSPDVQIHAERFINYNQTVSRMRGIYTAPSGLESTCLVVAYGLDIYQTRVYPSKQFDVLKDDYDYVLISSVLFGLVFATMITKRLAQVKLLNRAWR
UniProt Q7L590, sequence (Q7L590 whole entry, one chain of several): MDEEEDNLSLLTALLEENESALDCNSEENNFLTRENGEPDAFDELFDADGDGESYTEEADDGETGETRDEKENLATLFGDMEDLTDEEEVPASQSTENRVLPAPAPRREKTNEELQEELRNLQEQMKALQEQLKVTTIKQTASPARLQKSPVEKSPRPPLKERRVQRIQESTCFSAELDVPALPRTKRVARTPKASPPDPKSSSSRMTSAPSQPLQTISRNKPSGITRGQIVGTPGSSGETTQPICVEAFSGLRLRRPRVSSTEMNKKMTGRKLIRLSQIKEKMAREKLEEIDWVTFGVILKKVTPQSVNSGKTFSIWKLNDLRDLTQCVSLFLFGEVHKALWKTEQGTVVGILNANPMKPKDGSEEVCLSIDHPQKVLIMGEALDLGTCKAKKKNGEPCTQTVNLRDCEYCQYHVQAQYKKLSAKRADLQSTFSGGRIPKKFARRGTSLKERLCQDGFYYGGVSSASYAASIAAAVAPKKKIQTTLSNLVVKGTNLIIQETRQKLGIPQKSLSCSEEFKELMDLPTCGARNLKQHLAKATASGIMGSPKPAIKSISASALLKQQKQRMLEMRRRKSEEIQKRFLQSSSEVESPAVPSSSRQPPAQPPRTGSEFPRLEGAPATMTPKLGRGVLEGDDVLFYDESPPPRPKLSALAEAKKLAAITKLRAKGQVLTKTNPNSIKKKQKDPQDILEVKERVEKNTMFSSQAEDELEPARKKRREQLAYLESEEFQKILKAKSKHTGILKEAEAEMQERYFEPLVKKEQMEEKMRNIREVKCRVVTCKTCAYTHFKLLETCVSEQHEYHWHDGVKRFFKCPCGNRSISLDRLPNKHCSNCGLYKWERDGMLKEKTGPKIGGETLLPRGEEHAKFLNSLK
UniProt Q15819, sequence (Q15819 whole entry): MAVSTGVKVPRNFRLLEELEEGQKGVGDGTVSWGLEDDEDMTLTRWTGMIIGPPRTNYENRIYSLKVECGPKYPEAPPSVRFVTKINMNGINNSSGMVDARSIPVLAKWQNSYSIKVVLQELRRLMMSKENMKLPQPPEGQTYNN
UniProt Q08211, sequence (Q08211 whole entry): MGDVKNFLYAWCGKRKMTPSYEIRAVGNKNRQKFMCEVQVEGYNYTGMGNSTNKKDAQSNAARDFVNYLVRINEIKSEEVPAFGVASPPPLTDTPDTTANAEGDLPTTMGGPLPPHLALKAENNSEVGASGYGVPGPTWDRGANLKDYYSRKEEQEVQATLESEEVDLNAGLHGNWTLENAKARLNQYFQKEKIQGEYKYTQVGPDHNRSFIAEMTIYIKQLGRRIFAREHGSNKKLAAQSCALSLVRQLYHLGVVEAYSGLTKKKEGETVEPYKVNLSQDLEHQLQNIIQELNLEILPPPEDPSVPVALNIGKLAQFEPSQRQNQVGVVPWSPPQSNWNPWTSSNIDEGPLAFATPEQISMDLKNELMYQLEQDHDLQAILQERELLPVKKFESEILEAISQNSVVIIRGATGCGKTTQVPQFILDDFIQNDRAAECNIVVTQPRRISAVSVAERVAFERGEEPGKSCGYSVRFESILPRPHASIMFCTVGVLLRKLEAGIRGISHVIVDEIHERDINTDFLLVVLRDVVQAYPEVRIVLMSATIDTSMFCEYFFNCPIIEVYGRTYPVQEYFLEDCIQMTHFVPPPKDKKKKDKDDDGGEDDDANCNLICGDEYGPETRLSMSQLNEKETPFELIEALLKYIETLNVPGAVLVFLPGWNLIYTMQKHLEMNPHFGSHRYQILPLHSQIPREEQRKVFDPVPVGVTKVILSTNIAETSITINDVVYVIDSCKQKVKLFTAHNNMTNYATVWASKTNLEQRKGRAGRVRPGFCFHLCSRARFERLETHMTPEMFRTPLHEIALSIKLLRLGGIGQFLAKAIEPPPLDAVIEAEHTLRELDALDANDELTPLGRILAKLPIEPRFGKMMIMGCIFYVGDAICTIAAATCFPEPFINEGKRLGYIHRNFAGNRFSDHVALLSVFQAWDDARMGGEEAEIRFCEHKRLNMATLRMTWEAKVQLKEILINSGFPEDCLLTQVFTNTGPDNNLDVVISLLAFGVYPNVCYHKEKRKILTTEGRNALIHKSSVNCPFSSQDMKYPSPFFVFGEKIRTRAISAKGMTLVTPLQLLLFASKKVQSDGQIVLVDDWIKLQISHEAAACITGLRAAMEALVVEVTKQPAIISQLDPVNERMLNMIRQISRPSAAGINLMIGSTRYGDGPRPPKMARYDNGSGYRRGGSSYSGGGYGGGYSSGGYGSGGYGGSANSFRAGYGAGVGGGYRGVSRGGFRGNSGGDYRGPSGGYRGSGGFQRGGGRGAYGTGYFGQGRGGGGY
UniProt Q8TEB1, sequence (Q8TEB1 whole entry): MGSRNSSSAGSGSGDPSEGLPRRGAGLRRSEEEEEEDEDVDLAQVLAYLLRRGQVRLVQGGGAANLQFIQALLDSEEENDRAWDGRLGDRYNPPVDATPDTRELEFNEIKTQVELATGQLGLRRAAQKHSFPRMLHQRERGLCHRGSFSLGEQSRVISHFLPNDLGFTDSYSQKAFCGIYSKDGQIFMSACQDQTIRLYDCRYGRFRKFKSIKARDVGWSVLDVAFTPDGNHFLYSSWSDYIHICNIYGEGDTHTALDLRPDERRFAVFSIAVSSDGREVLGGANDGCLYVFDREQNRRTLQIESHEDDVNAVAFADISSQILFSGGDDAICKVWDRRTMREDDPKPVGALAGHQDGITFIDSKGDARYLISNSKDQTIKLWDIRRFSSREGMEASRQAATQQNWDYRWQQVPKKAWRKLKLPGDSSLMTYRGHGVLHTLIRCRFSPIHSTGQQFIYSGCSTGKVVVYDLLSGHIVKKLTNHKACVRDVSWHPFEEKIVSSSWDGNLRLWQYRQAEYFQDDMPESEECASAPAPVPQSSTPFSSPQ
UniProt Q5JUR7, sequence (Q5JUR7 whole entry): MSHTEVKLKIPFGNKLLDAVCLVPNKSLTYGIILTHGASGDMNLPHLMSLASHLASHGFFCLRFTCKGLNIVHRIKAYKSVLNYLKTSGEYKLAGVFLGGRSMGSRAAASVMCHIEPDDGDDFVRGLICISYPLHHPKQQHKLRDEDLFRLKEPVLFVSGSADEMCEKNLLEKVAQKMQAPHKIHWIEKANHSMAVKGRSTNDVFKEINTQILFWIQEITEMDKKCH
UniProt Q53GS7, sequence (Q53GS7 whole entry): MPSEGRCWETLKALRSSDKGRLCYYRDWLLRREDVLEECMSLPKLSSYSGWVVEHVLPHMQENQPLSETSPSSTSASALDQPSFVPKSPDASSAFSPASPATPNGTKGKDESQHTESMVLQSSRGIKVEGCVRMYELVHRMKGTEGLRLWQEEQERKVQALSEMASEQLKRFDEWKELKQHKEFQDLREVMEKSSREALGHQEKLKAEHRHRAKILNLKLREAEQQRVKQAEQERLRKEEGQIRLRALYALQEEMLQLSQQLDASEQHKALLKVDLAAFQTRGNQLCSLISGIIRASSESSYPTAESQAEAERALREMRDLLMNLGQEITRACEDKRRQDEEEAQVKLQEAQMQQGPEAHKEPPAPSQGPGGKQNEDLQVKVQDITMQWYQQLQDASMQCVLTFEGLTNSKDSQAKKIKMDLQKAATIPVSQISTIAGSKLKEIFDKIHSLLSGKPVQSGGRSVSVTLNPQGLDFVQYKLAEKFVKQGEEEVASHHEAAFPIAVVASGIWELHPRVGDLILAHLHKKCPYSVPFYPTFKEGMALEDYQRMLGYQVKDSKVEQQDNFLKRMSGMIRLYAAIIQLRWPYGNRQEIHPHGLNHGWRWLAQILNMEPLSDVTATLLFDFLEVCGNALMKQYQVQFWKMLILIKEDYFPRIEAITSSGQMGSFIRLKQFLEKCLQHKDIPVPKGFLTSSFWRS
UniProt Q7Z5G4, sequence (Q7Z5G4 whole entry): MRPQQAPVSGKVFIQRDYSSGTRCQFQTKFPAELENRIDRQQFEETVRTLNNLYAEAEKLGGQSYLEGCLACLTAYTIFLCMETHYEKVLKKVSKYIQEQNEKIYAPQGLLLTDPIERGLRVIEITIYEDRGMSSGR
UniProt Q14061, sequence (Q14061 whole entry): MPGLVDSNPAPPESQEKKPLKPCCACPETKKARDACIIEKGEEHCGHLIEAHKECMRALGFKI

Target	NP40-soluble protein abundance (concentration: 1mM)	NP40-soluble protein abundance (concentration: 2mM)	NP40-soluble protein abundance (concentration: 4mM)	NP40-soluble protein abundance (concentration: 6mM)	NP40-soluble protein abundance (concentration: 8mM)	NP40-soluble protein abundance (concentration: 10mM)
UniProt Q86UY6	1.39 ± 0.18	1.46 ± 0.14	1.56 ± 0.21	1.66 ± 0.26	1.69 ± 0.21	1.69 ± 0.15
UniProt Q14677|Q14677-3	1.04 ± 0.042	1.05 ± 0.02	1.04 ± 0.028	1.11 ± 0.027	1.07 ± 0.033	1.09 ± 0.055
UniProt Q0VDD8-4	0.837 ± 0.098	0.884 ± 0.028	0.9026 ± 0.0016	0.9241 ± 0.0037	0.956 ± 0.13	1.06 ± 0.059
SMC5 (UniProt Q8IY18)	1.02 ± 0.026	1.02 ± 0.013	1.02 ± 0.02	1.04 ± 0.02	1.04 ± 0.016	1.04 ± 0.017
UniProt Q7L4P6|Q7L4P6-2	0.995 ± 0.085	1.12 ± 0.2	1.23 ± 0.3	1.2 ± 0.21	1.02 ± 0.096	1.12 ± 0.14
RNF20 (UniProt Q5VTR2)	0.962 ± 0.05	0.961 ± 0.02	0.935 ± 0.024	0.997 ± 0.041	0.935 ± 0.019	0.933 ± 0.017
UniProt Q53GS7|Q53GS7-2	1.18 ± 0.079	1.19 ± 0.12	1.39 ± 0.24	1.54 ± 0.24	1.52 ± 0.2	1.71 ± 0.23
UniProt Q8N684|Q8N684-2|Q8N684-3	1.51 ± 0.076	1.61 ± 0.016	1.75 ± 0.065	1.81 ± 0.081	1.82 ± 0.055	1.83 ± 0.032
UniProt Q8NCA5|Q8NCA5-2	1.01 ± 0.056	1.14 ± 0.15	1.18 ± 0.12	1.26 ± 0.14	1.41 ± 0.14	1.64 ± 0.23
UniProt Q8N3X1|Q8N3X1-2	1.01 ± 0.026	1.11 ± 0.013	1.29 ± 0.042	1.57 ± 0.027	1.72 ± 0.08	1.9 ± 0.082
THOC5 (UniProt Q13769)	1.53 ± 0.054	1.68 ± 0.11	2.01 ± 0.17	2.23 ± 0.28	2.52 ± 0.27	2.52 ± 0.29
TBL3 (UniProt Q12788)	1.15 ± 0.06	1.3 ± 0.04	1.58 ± 0.036	1.59 ± 0.11	1.89 ± 0.1	2.01 ± 0.089
UniProt Q86VR2	0.91 ± 0.084	0.941 ± 0.088	0.925 ± 0.11	0.869 ± 0.037	0.906 ± 0.064	0.943 ± 0.052
UniProt Q16181|Q16181-2	0.891 ± 0.15	0.979 ± 0.023	0.9086 ± 0.0056	0.963 ± 0.076	0.957 ± 0.026	0.911 ± 0.046
TRIM14 (UniProt Q14142)	1.08 ± 0.044	1.05 ± 0.037	1.13 ± 0.088	1.1 ± 0.083	1.17 ± 0.067	1.27 ± 0.2
UniProt Q15906|Q15906-2	1.13 ± 0.12	1.13 ± 0.092	1.22 ± 0.12	1.27 ± 0.23	1.24 ± 0.12	1.26 ± 0.13
UniProt Q13243	1.5 ± 0.12	1.63 ± 0.088	1.76 ± 0.12	1.95 ± 0.11	1.92 ± 0.13	1.98 ± 0.07
AUH (UniProt Q13825)	0.96 ± 0.062	0.979 ± 0.049	0.967 ± 0.035	0.93 ± 0.082	0.96 ± 0.055	0.973 ± 0.036
CUL4A (UniProt Q13619)	0.99 ± 0.13	0.955 ± 0.08	0.918 ± 0.08	0.89 ± 0.098	0.963 ± 0.047	0.94 ± 0.047
FAM117B (UniProt Q6P1L5)	0.945 ± 0.048	0.984 ± 0.061	0.97 ± 0.039	0.978 ± 0.042	0.952 ± 0.069	0.946 ± 0.032

Target	NP40-soluble protein abundance (concentration: 1mM)	NP40-soluble protein abundance (concentration: 2mM)	NP40-soluble protein abundance (concentration: 4mM)	NP40-soluble protein abundance (concentration: 6mM)	NP40-soluble protein abundance (concentration: 8mM)	NP40-soluble protein abundance (concentration: 10mM)
UniProt Q6KCM7-2|Q6KCM7-3|Q6KCM7|Q6KCM7-4|Q6KCM7-5	0.871 ± 0.048	0.884 ± 0.061	0.831 ± 0.012	0.758 ± 0.085	0.868 ± 0.039	0.894 ± 0.026
UniProt Q3KQU3|Q3KQU3-4	1.08 ± 0.1	1.03 ± 0.11	1.09 ± 0.13	1.13 ± 0.26	1.1 ± 0.16	1.14 ± 0.13
UniProt Q86U06|Q86U06-2|Q86U06-4|Q86U06-5|G3XAP0	1.5 ± 0.41	1.53 ± 0.31	1.48 ± 0.33	1.76 ± 0.46	1.56 ± 0.41	1.46 ± 0.49
UniProt Q8N766|Q8N766-3	0.974 ± 0.082	0.977 ± 0.065	0.982 ± 0.056	0.878 ± 0.1	0.934 ± 0.013	0.977 ± 0.052
UniProt Q70Z53	0.931 ± 0.015	0.927 ± 0.028	0.919 ± 0.011	0.922 ± 0.066	0.933 ± 0.058	0.936 ± 0.013
UniProt Q15397	1.28 ± 0.054	1.39 ± 0.058	1.53 ± 0.073	1.6 ± 0.13	1.7 ± 0.042	1.96 ± 0.12
UniProt Q15036|Q15036-2	0.88 ± 0.17	0.835 ± 0.14	0.853 ± 0.15	0.808 ± 0.18	0.808 ± 0.12	0.849 ± 0.16
UniProt Q8TEB1|Q8TEB1-2	0.948 ± 0.093	0.977 ± 0.06	0.961 ± 0.079	0.956 ± 0.054	0.942 ± 0.066	0.918 ± 0.078
UniProt Q8NC60	0.967 ± 0.17	0.876 ± 0.13	0.889 ± 0.13	0.876 ± 0.2	0.945 ± 0.15	0.942 ± 0.14
UniProt Q5JUR7	1 ± 0.077	1.07 ± 0.12	1.04 ± 0.029	1.02 ± 0.13	1.05 ± 0.087	1.06 ± 0.062
UniProt Q8NI08-2	0.989 ± 0.064	1.03 ± 0.032	1.01 ± 0.016	1.02 ± 0.022	0.989 ± 0.039	0.993 ± 0.024
DDX51 (UniProt Q8N8A6)	1.25 ± 0.021	1.38 ± 0.085	1.65 ± 0.15	1.9 ± 0.22	2.05 ± 0.18	2.29 ± 0.27
GSPT2 (UniProt Q8IYD1)	1.035 ± 0.0061	1.023 ± 0.0095	1 ± 0.016	1.01 ± 0.02	0.991 ± 0.042	0.987 ± 0.037
UniProt Q641Q2|F8W7U3|Q641Q2-2	0.968 ± 0.057	0.9815 ± 0.0096	0.938 ± 0.033	0.94 ± 0.094	0.895 ± 0.05	0.896 ± 0.047
UniProt Q7Z5G4|Q7Z5G4-3	0.928 ± 0.02	0.914 ± 0.015	0.902 ± 0.019	0.885 ± 0.046	0.878 ± 0.014	0.897 ± 0.032
UniProt Q7L590|Q7L590-2|Q5T670	1.01 ± 0.11	1.07 ± 0.059	1.13 ± 0.044	1.01 ± 0.057	1.11 ± 0.12	1.14 ± 0.12
UniProt Q14155-1	1 ± 0.011	0.9849 ± 0.0056	0.97 ± 0.013	1.02 ± 0.05	0.976 ± 0.024	0.962 ± 0.034
ERCC6L (UniProt Q2NKX8)	0.999 ± 0.024	0.986 ± 0.026	0.971 ± 0.024	0.999 ± 0.033	0.966 ± 0.0079	0.978 ± 0.017
UniProt Q13642-1|Q13642-4|Q13642-5	0.979 ± 0.17	0.968 ± 0.11	0.956 ± 0.098	0.926 ± 0.091	0.979 ± 0.12	0.983 ± 0.064
UniProt Q8IY17|Q8IY17-3|Q8IY17-4|Q8IY17-2	1.05 ± 0.056	1.05 ± 0.033	1.028 ± 0.0096	1.01 ± 0.051	1.04 ± 0.04	1.06 ± 0.036

Target	NP40-soluble protein abundance (concentration: 1mM)	NP40-soluble protein abundance (concentration: 2mM)	NP40-soluble protein abundance (concentration: 4mM)	NP40-soluble protein abundance (concentration: 6mM)	NP40-soluble protein abundance (concentration: 8mM)	NP40-soluble protein abundance (concentration: 10mM)
UniProt Q53HC0|Q53HC0-2	0.993 ± 0.083	0.918 ± 0.031	0.939 ± 0.082	0.993 ± 0.21	0.966 ± 0.092	0.922 ± 0.084
TYSND1 (UniProt Q2T9J0)	0.977 ± 0.047	0.983 ± 0.058	0.995 ± 0.042	0.947 ± 0.013	0.974 ± 0.032	0.96 ± 0.076
TOMM20 (UniProt Q15388)	0.921 ± 0.086	0.896 ± 0.044	0.903 ± 0.11	0.886 ± 0.041	0.8947 ± 0.0073	0.803 ± 0.21
FLCN (UniProt Q8NFG4)	1.02 ± 0.056	1 ± 0.037	1.05 ± 0.066	0.988 ± 0.058	0.977 ± 0.07	0.974 ± 0.033
UniProt Q8WU79|A0A087WV97|Q8WU79-2|Q8WU79-3	0.891 ± 0.067	0.924 ± 0.024	0.869 ± 0.011	0.975 ± 0.047	0.839 ± 0.017	0.872 ± 0.032
C6ORF134 (UniProt Q5SQI0)	0.975 ± 0.073	0.98 ± 0.089	0.981 ± 0.064	0.999 ± 0.09	0.983 ± 0.029	0.998 ± 0.04
UniProt Q8NEJ9|Q8NEJ9-2	1.11 ± 0.12	1.13 ± 0.16	1.24 ± 0.064	1.29 ± 0.14	1.32 ± 0.058	1.34 ± 0.19
ZNF672 (UniProt Q499Z4)	0.994 ± 0.061	1.07 ± 0.0039	1 ± 0.089	0.93 ± 0.078	0.996 ± 0.047	0.995 ± 0.016
DCUN1D3 (UniProt Q8IWE4)	0.923 ± 0.038	0.949 ± 0.049	0.998 ± 0.035	0.92 ± 0.034	0.931 ± 0.039	0.866 ± 0.11
UniProt Q8N6N3|Q8N6N3-2	0.865 ± 0.1	0.81 ± 0.041	0.869 ± 0.13	0.822 ± 0.051	0.779 ± 0.12	0.817 ± 0.063
UBE2V2 (UniProt Q15819)	0.932 ± 0.018	0.904 ± 0.027	0.9 ± 0.045	0.922 ± 0.032	0.885 ± 0.035	0.853 ± 0.028
UniProt Q4FZB7	0.985 ± 0.15	1.1 ± 0.23	1.07 ± 0.11	1.01 ± 0.16	1.01 ± 0.029	0.983 ± 0.065
DHX9 (UniProt Q08211)	1.24 ± 0.071	1.29 ± 0.043	1.49 ± 0.03	1.55 ± 0.024	1.88 ± 0.091	1.95 ± 0.15
COX17 (UniProt Q14061)	0.938 ± 0.1	0.895 ± 0.074	0.92 ± 0.1	0.963 ± 0.033	0.859 ± 0.056	0.847 ± 0.023
LARP1 (UniProt Q6PKG0)	0.939 ± 0.062	0.988 ± 0.065	1.06 ± 0.059	1.2 ± 0.069	1.22 ± 0.043	1.33 ± 0.065
TTC19 (UniProt Q6DKK2)	0.971 ± 0.078	0.922 ± 0.037	0.973 ± 0.043	0.923 ± 0.04	0.985 ± 0.038	0.865 ± 0.094
UniProt Q13045|Q13045-2	1.01 ± 0.039	0.985 ± 0.042	0.974 ± 0.03	0.949 ± 0.058	0.976 ± 0.026	0.968 ± 0.051
UniProt Q14643|Q14643-2|Q14643-5	1.05 ± 0.071	0.999 ± 0.065	1 ± 0.041	0.961 ± 0.07	1.02 ± 0.027	0.995 ± 0.045
PPIG (UniProt Q13427)	1.61 ± 0.22	1.69 ± 0.27	1.78 ± 0.32	1.99 ± 0.49	1.85 ± 0.43	1.95 ± 0.46
UniProt Q13111|K7EPA1	0.987 ± 0.059	0.988 ± 0.028	0.97 ± 0.035	1.03 ± 0.031	0.977 ± 0.036	1.01 ± 0.036
